# Calls of active or inactive are those of the source.
# How the values were obtained:
# [1] = test system: Plasmodium falciparum Sir2 (PF13_0152, Sir2A); assay: Plasmodium falciparum Sir2A binding compounds – biochemical, small-molecule microarray, 635 nm fluorescence, primary screen (AID 1098); conditions: fluorescence 635 nm, higher = more signal;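 also: score merges spot fluorescence intensity with its signal-to-noise ratio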
# [2] = probe aDKK1 binding to arrayed compounds – biochemical, biotinylated probe, 635/667 nm fluorescence, primary screen (AID 1099); conditions: small-molecule microarray, higher = more signal;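 also: score merges 667nm spot fluorescence with signal to noise across triplicate slides; reference of the scale not given here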
# [3] = probe aCHRDL2 binding to arrayed compounds – biochemical, biotinylated probe, 635/667 nm fluorescence, primary screen (AID 1100); conditions: small-molecule microarray, higher = more signal
# [4] = change in splice reporter luminescence, either direction, cell-based, HEK293, spliceosome inhibition project, primary screen (AID 1101); conditions: HEK293 splicing luciferase reporter, 24 h, higher = more signal, called active from +8 up or from −8 down;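 also: HEK293 cells carrying a splicing-competent luciferase reporter gene; test concentration not given here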
# [5] = target: Fibroblast growth factor 10 (Homo sapiens) (UniProt O15520); assay: compounds binding fibroblast growth factor 10 – biochemical, small-molecule microarray, 635 nm fluorescence, primary screen (AID 1102); conditions: FGF10 binding, fluorescence 635 nm, higher = more signal
# Sequence of Fibroblast growth factor 10 (Homo sapiens) (O15520 whole entry, looked up): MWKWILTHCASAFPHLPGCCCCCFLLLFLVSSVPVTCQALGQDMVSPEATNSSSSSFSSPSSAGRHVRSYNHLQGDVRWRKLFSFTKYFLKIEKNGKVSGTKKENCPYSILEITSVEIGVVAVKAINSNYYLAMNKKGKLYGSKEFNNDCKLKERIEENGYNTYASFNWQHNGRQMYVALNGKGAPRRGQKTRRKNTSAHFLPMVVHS
# [6] = test system: glycogen synthase kinase-3 (GSK3A per assay name; protocol says GSK3B); assay: compounds binding glycogen synthase kinase-3 – biochemical, small-molecule microarray, 635 nm fluorescence, GSK3A, primary screen (AID 1103); conditions: fluorescence 635 nm, higher = more signal; also: the record names both GSK3A and GSK3B
# [7] = target: Epidermal growth factor receptor (Homo sapiens) (UniProt P00533); assay: compounds binding epidermal growth factor receptor – biochemical, small-molecule microarray, 635 nm fluorescence, primary screen (AID 1104); conditions: EGFR binding, higher = more signal;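 also: score merges 667 nm emission intensity with spot signal to noise over triplicate slides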
# Sequence of Epidermal growth factor receptor (Homo sapiens) (P00533 whole entry, looked up): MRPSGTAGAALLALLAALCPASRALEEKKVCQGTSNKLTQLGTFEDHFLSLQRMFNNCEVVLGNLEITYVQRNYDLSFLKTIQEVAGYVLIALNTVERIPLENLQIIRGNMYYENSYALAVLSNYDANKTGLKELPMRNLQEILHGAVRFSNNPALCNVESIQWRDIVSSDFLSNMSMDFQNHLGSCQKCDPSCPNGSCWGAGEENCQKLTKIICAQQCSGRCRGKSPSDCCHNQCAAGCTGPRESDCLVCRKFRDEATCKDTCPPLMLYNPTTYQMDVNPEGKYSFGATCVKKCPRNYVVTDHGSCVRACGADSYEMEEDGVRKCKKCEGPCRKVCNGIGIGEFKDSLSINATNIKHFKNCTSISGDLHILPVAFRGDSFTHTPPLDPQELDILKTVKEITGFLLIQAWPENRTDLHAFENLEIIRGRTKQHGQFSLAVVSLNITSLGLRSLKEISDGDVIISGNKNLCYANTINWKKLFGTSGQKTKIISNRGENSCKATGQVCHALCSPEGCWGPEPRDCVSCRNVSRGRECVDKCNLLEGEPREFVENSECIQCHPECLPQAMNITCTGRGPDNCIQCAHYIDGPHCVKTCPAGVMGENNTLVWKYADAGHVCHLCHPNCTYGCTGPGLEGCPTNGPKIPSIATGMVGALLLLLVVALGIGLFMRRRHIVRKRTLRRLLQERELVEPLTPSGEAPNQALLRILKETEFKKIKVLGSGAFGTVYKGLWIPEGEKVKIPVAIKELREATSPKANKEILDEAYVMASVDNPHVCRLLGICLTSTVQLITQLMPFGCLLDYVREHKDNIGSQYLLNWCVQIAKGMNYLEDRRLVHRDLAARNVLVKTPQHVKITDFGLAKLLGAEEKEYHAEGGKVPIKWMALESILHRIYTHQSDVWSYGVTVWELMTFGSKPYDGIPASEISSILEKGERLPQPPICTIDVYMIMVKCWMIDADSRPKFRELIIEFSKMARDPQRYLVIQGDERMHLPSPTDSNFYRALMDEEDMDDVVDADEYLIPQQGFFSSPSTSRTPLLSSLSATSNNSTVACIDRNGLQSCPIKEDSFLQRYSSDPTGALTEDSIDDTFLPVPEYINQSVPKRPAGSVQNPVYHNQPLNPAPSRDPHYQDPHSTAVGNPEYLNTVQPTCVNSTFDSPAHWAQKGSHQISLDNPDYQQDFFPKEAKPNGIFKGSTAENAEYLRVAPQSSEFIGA
# [8] = target: Follistatin-related protein 3 (Homo sapiens) (UniProt O95633); assay: compounds binding follistatin-related protein 3 – biochemical, small-molecule microarray, 635 nm fluorescence, primary screen (AID 1105); conditions: FSTL3 binding, higher = more signal;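 also: score merges emission near 667 nm and signal to noise per printed spot across three slides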
# Sequence of Follistatin-related protein 3 (Homo sapiens) (O95633 whole entry, looked up): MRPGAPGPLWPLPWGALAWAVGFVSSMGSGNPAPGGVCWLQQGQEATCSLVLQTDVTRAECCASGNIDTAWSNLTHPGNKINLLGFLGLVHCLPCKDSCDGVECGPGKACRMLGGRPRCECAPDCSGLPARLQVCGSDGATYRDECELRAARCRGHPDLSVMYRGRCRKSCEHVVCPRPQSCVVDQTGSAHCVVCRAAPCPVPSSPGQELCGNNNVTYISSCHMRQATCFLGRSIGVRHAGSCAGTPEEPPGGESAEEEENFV
# [9] = target: Dickkopf-related protein 1 (Homo sapiens) (UniProt O94907); assay: small molecules binding DKK1 protein – biochemical, small-molecule microarray, 635 nm fluorescence scan, primary screen (AID 1106); conditions: higher = more signal;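 also: score merges emission near 667 nm with signal to noise over three replicate slides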
# Sequence of Dickkopf-related protein 1 (Homo sapiens) (O94907 whole entry, looked up): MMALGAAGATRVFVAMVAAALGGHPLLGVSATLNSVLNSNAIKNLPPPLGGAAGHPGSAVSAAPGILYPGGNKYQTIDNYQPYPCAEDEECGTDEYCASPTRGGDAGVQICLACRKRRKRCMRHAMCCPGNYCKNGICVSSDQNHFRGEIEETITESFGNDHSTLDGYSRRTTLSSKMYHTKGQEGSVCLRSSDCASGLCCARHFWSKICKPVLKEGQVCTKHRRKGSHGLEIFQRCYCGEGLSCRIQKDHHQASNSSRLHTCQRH
# [10] = test system: Inhibin beta A chain (activin A); assay: small molecules binding activin A – biochemical, small-molecule microarray, 635 nm fluorescence scan, primary screen (AID 1107); conditions: INHBA, higher = more signal;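 also: mouse activin A protein probed at 4.33 µg/mL on printed slides; score merges bound-protein fluorescence near 667 nm with spot signal-to-noise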
SMILES,composite z-score [1],composite z-score [2],composite z-score [3],z-score [4],composite z-score [5],composite z-score [6],composite z-score [7],composite z-score [8],composite z-score [9],composite z-score [10]
CC(C)C(=C=CC[C@H](O)c1ccc(OCCO)cc1)C[C@H](O)c1cc(Cl)cc(Cl)c1O,0.631,-0.0017,-0.249,-0.492 (inactive),0.893,0.741,0.122,0.699,-0.0061,0.707
C#CCNC(=O)[C@H](Cc1ccccc1)NC(=O)[C@@H](N=[N+]=[N-])C(C)C,0.435,-0.218,-0.503,0.177 (inactive),0.18,0.596,0.398,0.335,0.654,0.554
C=C(CCCC)C(=O)CC[C@@H](OC(=O)c1ccccc1-c1ccccc1C(=O)O)c1cccc(OCCO)c1,1.13,-0.302,-0.353,2.89 (inactive),0.946,0.297,-0.0833,0.556,0.339,1.2
C[C@]12C(=O)N(CCCCCCO)[C@@H]3C(=O)N(c4ccc(Cl)cc4)CC=CC31O[C@@H]1/C=C\CCCOC(=O)C12 (stereo not given in full),1.93,-0.134,0.391,-1.54 (inactive),-0.188,-0.431,-0.506,-0.394,-0.742,1.05
CCOc1cc(C(O)C2C=CC3C(=O)N(C)C(=O)C3N2N2CCCCC2)ccc1O (stereo not given),1.56,0.637,0.101,0.377 (inactive),0.264,-0.37,0.287,0.276,0.164,0.898
CCOc1cc(C(O)C2C=CC3C(=O)N(C4CCCCC4)C(=O)C3N2Nc2ccc(OC)cc2)ccc1O (stereo not given),0.692,-0.0443,0.913,-0.556 (inactive),0.423,1.21,0.388,0.741,0.105,0.959
CCOC(=O)C[C@H]1[C@H](OC(=O)c2ccc(-c3ccccc3)cc2)[C@@H](NC(=O)c2ccc3ccccc3n2)c2cc(OCCCO)ccc2N1C(=O)c1ccccc1,0.418,0.048,0.475,0.0748 (inactive),0.785,0.653,0.143,1.09,0.216,0.407
CC(C)c1ccc(NN2C(C(O)c3ccco3)C=CC3C(=O)N(c4ccccc4)C(=O)C32)cc1 (stereo not given),1.02,0.978,1.09,0.165 (inactive),0.783,1.3,0.0401,1.22,0.191,1.14
CC=CC(O)C1C=CC2C(=O)N(C)C(=O)C2N1Nc1ccc([N+](=O)[O-])cc1[N+](=O)[O-] (stereo not given),1.1,0.121,0.636,0.607 (inactive),-0.49,-1.06,-0.898,-0.79,-0.232,1.11
C=C(/C(=C/C[C@@H](OC(=O)c1ccncc1)c1ccc(OCCO)cc1)c1cc(C(=O)OC)ccc1OC)C(C)C,0.596,-0.354,-0.338,-0.432 (inactive),0.426,0.284,0.325,0.609,-0.0107,0.309
C[C@]1(C(=O)NCCN2CCOCC2)c2ccccc2C(=O)N(Cc2ccc(OC(F)(F)F)cc2)[C@H]1c1ccc(CO)cc1,0.654,-0.103,0.604,0.396 (inactive),-0.564,-0.254,-1.39,-0.381,-1.33,-0.017
COC(=O)[C@@]1(Cc2ccc(OC)cc2)[C@H]2c3cc(C(=O)N(C)C)n(CCc4c[nH]c5ccc(O)cc45)c3C[C@H]2CN1C(=O)c1ccccc1,1.06,1.43,0.984,-1.65 (inactive),0.934,1.12,0.562,1.23,-0.509,1.26
CN1C(=O)[C@@]2(CCS(=O)(=O)c3ccccc3)N=C(c3ccc(OCCCO)cc3)O[C@H]2c2ccccc21,1.12,0.0859,0.861,-1.06 (inactive),0.939,1.32,0.364,1.05,0.172,0.615
COc1ccc(C(O)C2C=CC3C(=O)N(Cc4ccccc4)C(=O)C3N2n2cnnc2)c2ccccc12 (stereo not given),1.83,-0.0611,0.873,-0.781 (inactive),-1.12,0.233,-1.17,0.127,-1.45,0.48
O=C1C[C@]2(c3ccc([N+](=O)[O-])cc3)C(=O)N(Cc3ccccc3)c3cc(CO)ccc3[C@H]2N1CC12CC3CC(CC(C3)C1)C2,-1.44,1.03,0.259,1.39 (inactive),-0.36,-0.855,-0.478,-0.791,-0.852,-0.544
O=C1OC[C@@H](c2ccccc2)N2CC(/C=C/c3ccccc3)=CC12 (stereo not given in full),-0.0726,-0.144,0.537,-0.521 (inactive),-0.529,-0.511,-2.06,-1.16,-1.15,0.0575
CC(C)CN1C(=O)[C@@]2(Cc3ccccc31)c1ccccc1C(=O)N(Cc1ccccc1C(F)(F)F)[C@H]2c1ccc(CO)cc1,0.957,-0.0363,0.223,-0.596 (inactive),-0.621,-1.59,-0.478,-0.676,-1.05,0.731
C=CCN1C(=O)[C@@]2(O[C@@H](CCn3cc([C@H](O)c4ccccc4)nn3)[C@H]([Si](C)(C)c3ccc(OC)cc3)[C@H]2C)c2ccccc21,1.52,-0.0203,0.0047,-0.56 (inactive),0.756,0.658,0.32,1.19,0.694,0.0239
C[C@]1(C(=O)O)c2ccccc2C(=O)N(Cc2ccccc2)[C@H]1c1ccc(CO)cc1,1.51,0.44,1.11,-0.602 (inactive),-1.97,-1.83,-1.63,-1.38,-1.64,0.463
O=c1cccc(-c2cccc(Cl)c2)o1,0.261,0.177,0.114,0.269 (inactive),0.227,0.415,0.167,0.149,-0.0521,0.338
CC(C)(C)OC(=O)CC[C@]1(C(=O)N2CCOCC2)N=C(c2ccc(OCCCO)cc2)O[C@H]1c1ccccc1,1.65,0.126,0.417,0.12 (inactive),1.05,0.488,-0.433,0.0033,-0.158,0.456
